Reference: ChEMBL document CHEMBL3433997, “St. Jude Leishmania screening dataset” (2016)
“And” between values parts separate entries of the source, which are not always exact repeats. Equal entries are not always repeated.

Assays:
Type in all cases: functional
[1] = biological target: Solute carrier family 2, facilitated glucose transporter member 1 (Homo sapiens) (UniProt P11166); test: ST_JUDE_LEISH: Cytotoxicity at 2uM final concentration against transgenic Leishmania Mexicana promastigotes LmGLUT1 that are glucose transport deficient and complemented with the human glucose transporter GLUT1. Activity is measured by DNA content using SYBR green in vitro
Sequence of Solute carrier family 2, facilitated glucose transporter member 1 (Homo sapiens) (P11166 whole entry): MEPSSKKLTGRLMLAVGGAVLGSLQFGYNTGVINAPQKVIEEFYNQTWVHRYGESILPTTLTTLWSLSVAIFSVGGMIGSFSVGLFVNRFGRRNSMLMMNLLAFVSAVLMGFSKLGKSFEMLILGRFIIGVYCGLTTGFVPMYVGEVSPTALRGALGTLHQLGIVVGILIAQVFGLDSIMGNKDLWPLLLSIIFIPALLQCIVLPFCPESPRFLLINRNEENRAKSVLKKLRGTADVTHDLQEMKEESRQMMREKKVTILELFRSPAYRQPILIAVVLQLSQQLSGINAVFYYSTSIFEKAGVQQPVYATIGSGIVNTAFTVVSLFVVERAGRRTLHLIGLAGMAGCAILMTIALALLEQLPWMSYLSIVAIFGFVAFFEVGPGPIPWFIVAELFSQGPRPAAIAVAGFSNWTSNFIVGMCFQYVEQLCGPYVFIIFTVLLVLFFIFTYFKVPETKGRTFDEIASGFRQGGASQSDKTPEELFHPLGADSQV

[2] = biological target: Hexose transporter 1 (Plasmodium falciparum) (UniProt O97467); test: ST_JUDE_LEISH: Cytotoxicity at 2uM final concentration against transgenic Leishmania Mexicana promastigotes LmPfHT that are glucose transport deficient and complemented with the Plasmodium falciparum hexose transporter. Activity is measured by DNA content using SYBR green in vitro
[3] = biological target: Glucose transporter (Leishmania mexicana) (UniProt O61059); test: ST_JUDE_LEISH: Cytotoxicity at 2uM final concentration against transgenic Leishmania Mexicana promastigotes LmGT2 that are glucose transport deficient and complemented with the L. Mexicana glucose transporter 2. Activity is measured by DNA content using SYBR green in vitro

Compound | inhibition [1] | inhibition [2] | inhibition [3]
COC(=O)c1ccc(CC(C)NCC(O)c2cccc(C(F)(F)F)c2)cc1 (stereo not drawn) | 2.79% and 2.21% and 1.58% | -0.93% and 1.17% and 2.06% | 2.89% and 0.72% and 2.04%
COc1cc(NC(=O)c2nn(CCCN3CCC4(CC3)C(=O)NCN4c3ccccc3)cc2-c2ccc(Cl)c(Cl)c2)cc(OC)c1OC | -0.06% | 8.62% | 0.13%
c1ccc2c(NCCCCCCCCCNc3c4ccccc4nc4ccccc34)c3ccccc3nc2c1 | 3.03% | 6.11% | 2.42%
CCOC(=O)c1ccc(CC(C)NCC(O)c2cccc(C(F)(F)F)c2)cc1 (stereo not drawn) | -2.26% | -1.71% | -0.87%
CC[C@H]1CN2CCc3cc(OC)c(OC)cc3[C@@H]2C[C@@H]1C[C@H]1NCCc2cc(OC)c(OC)cc21 | 96.8% | 94% | 90.3%
Cn1nc(-c2ccc(S(=O)(=O)N3CCC(CN4CCC(c5c[nH]c6ccccc56)CC4)CC3)s2)cc1C(F)(F)F | 0.1% | 2.15% | -1.24%
O=C(NC1CCC(CN2CCC(c3c[nH]c4ccccc34)CC2)CC1)c1ccc(-c2ccccc2[N+](=O)[O-])o1 (stereo not drawn) | 3.68% | 1.85% | -0.67%
O=c1n[n+](C2CCCCC2)[n-]o1 | -0.73% | -0.13% | -0.34%
O=C(NC1CCC(CN2CCC(c3c[nH]c4ccccc34)CC2)CC1)[C@H]1Cc2ccccc2CN1 (stereo partly drawn) | 1.47% | 2.41% | 4.44%
COC(=O)c1ccc(CC(C)NCC(O)c2cccc(I)c2)cc1 (stereo not drawn) | -0.53% | -1% | 0.29%
O=C(/C=C/c1ccc(Cl)c(Cl)c1)N(Cc1ccccc1)C1CCC(CN2CCC(c3c[nH]c4ccccc34)CC2)CC1 (stereo not drawn) | 4.82% | 2.84% | 4.05%
Cc1[nH]c2ccc(O)cc2c1C1CCN(CC2CCC(NC(=O)/C=C/c3c(Cl)cccc3Cl)CC2)CC1 (stereo not drawn) | 1.67% | 0.48% | 3.62%
O=C(/C=C/c1ccc(Cl)c(Cl)c1)NC1CCC(CN2CCC(c3c[nH]c4ccccc34)C(O)C2)CC1 (stereo not drawn) | 5.68% | 3.72% | 4.19%
COc1ccc(OC)c(C(O)C(C)NCc2cc(Cl)ccc2O)c1 (stereo not drawn) | 0.78% | 1.14% | 1.94%
COc1cc(CN2CCN(c3ccnc(N(C)C4CCN(C)CC4)n3)CC2)cc(Cl)c1O | 5.87% | 7.29% | 6.73%
N=c1c2c(n(Cc3ccc(Cl)cc3Cl)c3c1CCC3)CCCC2 | 17.8% | 26.7% | 6.7%

Compound | inhibition [1] | inhibition [2] | inhibition [3]
CNCCCN(C)C(=O)Oc1c(Br)c(C)nc(C)c1-c1ccc(Oc2ccc(OC(F)(F)F)cc2)cc1 | -0.18% | -3.25% | -1.27%
COc1cc(C=CC(=O)NC2CCC(CN3CCC(c4c[nH]c5ccccc45)CC3)CC2)cc(OC)c1 (stereo not drawn) | -1.01% | -2.18% | -3.65%
CN1C(=O)OC[C@@H]1Cc1ccc2[nH]cc(C3=CCN(Cc4ccccc4)CC3)c2c1 | 2.44% | 7.87% | -0.74%
COc1cccc(C2(NC[C@@H](O)[C@H](Cc3ccccc3)NC(=O)c3ccccc3)CCCCC2)c1 | 0.07% | -1.37% | -4.56%
CC(C)C[C@H](Nc1ccc(C#N)c2ccccc12)C(=O)N[C@@H]1CCCc2ccccc21 | 3.96% | 1.88% | 1.15%
CCOC(C(=O)OCC1CCCN(C)C1)(c1ccccc1)c1ccccc1 (stereo not drawn) | 4.97% | 4.46% | 5.83%
CCc1ccc(CC(C)NCC(O)c2ccccc2)cc1 (stereo not drawn) | 1.06% | 1.04% | 1.94%
CN(c1cc(NC(=O)c2ccc(F)cc2)ccn1)C1CCN(Cc2cccc(C#N)c2)CC1 | 3.24% | -2.19% | 5.14%
CC[C@H]1CN2CC[C@H]1C[C@H]2[C@H](O)c1cc(-c2ccc(OC(F)(F)F)cc2)nc2ccc(OC)cc12 | 4.51% | 2.38% | 3.6%
O=C(C=Cc1cccc(Cl)c1Cl)NC1CCC(CN2CCC(c3c[nH]c4ccccc34)CC2)CC1 (stereo not drawn) | 9.75% and 1.21% | 23.6% and 3.22% | 11.8% and -0.36%
CCCc1c(C(=O)NC2CCC(CN3CCC(c4c[nH]c5ccccc45)CC3)CC2)cnn1-c1ccc(Cl)cc1 (stereo not drawn) | -0.47% | -1.46% | -1.49%
CC(C)CNCc1cccc(-c2ccc(CN(C(=O)NC3CCCCC3)C3CCN(Cc4ccccc4)CC3)cc2)c1 | 4.72% | 5.99% | 5.84%
CO/C(=C\C=C\c1cc2cc(Cl)c(Cl)cc2[nH]1)C(=O)N[C@H]1CN2CCC1CC2 | 0.86% | -0.23% | -0.34%
Oc1cccc(C2CCCN(Cc3cccc4cc[nH]c34)C2)c1 (stereo not drawn) | 2.13% | 4% | 3.75%
O=C(NC1CCC(CN2CCC(c3c[nH]c4ccccc34)CC2)CC1)c1cc(-c2ccccc2Cl)n(-c2cccc(Cl)c2)n1 (stereo not drawn) | 3.93% | 2.86% | 1.71%
